According to PubChem BioAssay (NCATS):
Records with an inconclusive call do not appear. Active and inactive are the calls of the source. Calls follow the shape of the full dose curve. Numbered stars: 1 amine (or outer) side, 2 acyl side, 3 side chain; on linkers, the order of the positions; unused ones are H or OH. Bridge positions count the residues as written; N and C are the ends. Square brackets hold non-standard residues; d marks the D form. Peptide text beside a SMILES is read from it. I, II: the chains in the order shown. Actinocin(9to1) = Cc1c2oc3c(C)ccc(C(=O)[*:1])c3nc-2c(C(=O)[*:2])c(N)c1=O; NMeV = CN[C@H](C(=O)O)C(C)C; Sar = CNCC(=O)O

Assay: Cell Viability - HepG2 (AID 433);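 also: potency for ATP loss meaning cytotoxicity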
Conditions: qHTS
Summary of the method: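 Cytotoxicity is scored as loss of intracellular ATP in HepG2 cells exposed to compounds for 40 h. Concentration-response curves, normalized to DMSO and 100 uM tamoxifen, give AC50 values.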
Potency is read from the fitted curve at half-maximal effect.

Compound	Potency
CC/C(=C(/CC)c1ccc(O)cc1)c1ccc(O)cc1	> 92 µM (inactive)
CN(C)/N=N/c1nc[nH]c1C(N)=O	> 92 µM (inactive)
O=C(O)CCCCC(=O)O	> 92 µM (inactive)
C[C@]12CC[C@@H]3c4ccc(O)cc4CC[C@H]3[C@@H]1CC[C@@H]2O	> 92 µM (inactive)
Cc1c2oc3c(C)ccc(C(=O)N[C@@H]4C(=O)N[C@H](C(C)C)C(=O)N5CCC[C@H]5C(=O)N(C)CC(=O)N(C)[C@@H](C(C)C)C(=O)O[C@@H]4C)c3nc-2c(C(=O)N[C@@H]2C(=O)N[C@H](C(C)C)C(=O)N3CCC[C@H]3C(=O)N(C)CC(=O)N(C)[C@@H](C(C)C)C(=O)O[C@@H]2C)c(N)c1=O (I: T[dV]P[Sar][NMeV] / II: T[dV]P[Sar][NMeV]; ester I:1-I:C, II:1-II:C; linker I:N-II:N via Actinocin(9to1))	> 92 µM (inactive)
C=CCc1ccc(O)c(OC)c1	> 92 µM (inactive)
COC1=CC(=O)C[C@@H](C)[C@]12Oc1c(Cl)c(OC)cc(OC)c1C2=O	> 92 µM (inactive)
CC(O)C(=O)O (stereo not given)	> 92 µM (inactive)
NC(=NCCCCCCN=C(N)/N=C(\N)Nc1ccc(Cl)cc1)/N=C(\N)Nc1ccc(Cl)cc1	39.6 µM (active)
O=c1ccc2ccccc2o1	> 92 µM (inactive)
CCCCCCc1ccc(O)cc1O	> 92 µM (inactive)
Nc1ccc(C(=O)O)cc1	> 92 µM (inactive)
O=C1OC(c2ccc(O)cc2)(c2ccc(O)cc2)c2ccccc21	> 92 µM (inactive)
COc1cccc2c1C(=O)c1c(O)c3c(c(O)c1C2=O)C[C@@](O)(C(=O)CO)C[C@@H]3O[C@H]1C[C@H](N)[C@H](O)[C@H](C)O1	> 92 µM (inactive)

Assay: Cell Viability - MRC5 (AID 434);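 also: cells exposed to compound for 40 hours at 37 °C; potency reflects cytotoxicity seen as loss of intracellular ATP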
Conditions: MRC5 lung fibroblast viability, qHTS
Summary of the method: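 ATP luminescence read-out (CellTiter-Glo, 20 min RT) after 40 hr, 37 °C compound exposure of 1500 MRC5 cells/well. Data normalized to DMSO (basal) and 100 uM tamoxifen (100% inhibition); AC50 from standard Hill equation.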

Compound	Potency
CC/C(=C(/CC)c1ccc(O)cc1)c1ccc(O)cc1	> 92 µM (inactive)
CN(C)/N=N/c1nc[nH]c1C(N)=O	> 92 µM (inactive)
O=C(O)CCCCC(=O)O	> 92 µM (inactive)
C[C@]12CC[C@@H]3c4ccc(O)cc4CC[C@H]3[C@@H]1CC[C@@H]2O	> 92 µM (inactive)
Cc1c2oc3c(C)ccc(C(=O)N[C@@H]4C(=O)N[C@H](C(C)C)C(=O)N5CCC[C@H]5C(=O)N(C)CC(=O)N(C)[C@@H](C(C)C)C(=O)O[C@@H]4C)c3nc-2c(C(=O)N[C@@H]2C(=O)N[C@H](C(C)C)C(=O)N3CCC[C@H]3C(=O)N(C)CC(=O)N(C)[C@@H](C(C)C)C(=O)O[C@@H]2C)c(N)c1=O (I: T[dV]P[Sar][NMeV] / II: T[dV]P[Sar][NMeV]; ester I:1-I:C, II:1-II:C; linker I:N-II:N via Actinocin(9to1))	> 92 µM (inactive)
C=CCc1ccc(O)c(OC)c1	> 92 µM (inactive)
COC1=CC(=O)C[C@@H](C)[C@]12Oc1c(Cl)c(OC)cc(OC)c1C2=O	> 92 µM (inactive)
CC(O)C(=O)O (stereo not given)	> 92 µM (inactive)
NC(=NCCCCCCN=C(N)/N=C(\N)Nc1ccc(Cl)cc1)/N=C(\N)Nc1ccc(Cl)cc1	50 µM (active)
O=c1ccc2ccccc2o1	> 92 µM (inactive)
CCCCCCc1ccc(O)cc1O	> 92 µM (inactive)
Oc1c(I)cc(Cl)c2cccnc12	44.2 µM (active)
Nc1ccc(C(=O)O)cc1	> 92 µM (inactive)
O=C1OC(c2ccc(O)cc2)(c2ccc(O)cc2)c2ccccc21	> 92 µM (inactive)

Assay: Cell Viability - SK-N-SH (AID 435);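 also: compound exposure lasted 40 h at 37 °C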
Conditions: SK-N-SH neuroblastoma cell viability qHTS
Summary of the method: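 Cells seeded at 1500 per well and incubated 5 hr at 37 °C. Compound added, then 40 hr at 37 °C. CellTiter-Glo added, 20 min at room temperature, luminescence read.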

Compound	Potency
CN(C)/N=N/c1nc[nH]c1C(N)=O	> 92 µM (inactive)
O=C(O)CCCCC(=O)O	> 92 µM (inactive)
Cc1c2oc3c(C)ccc(C(=O)N[C@@H]4C(=O)N[C@H](C(C)C)C(=O)N5CCC[C@H]5C(=O)N(C)CC(=O)N(C)[C@@H](C(C)C)C(=O)O[C@@H]4C)c3nc-2c(C(=O)N[C@@H]2C(=O)N[C@H](C(C)C)C(=O)N3CCC[C@H]3C(=O)N(C)CC(=O)N(C)[C@@H](C(C)C)C(=O)O[C@@H]2C)c(N)c1=O (I: T[dV]P[Sar][NMeV] / II: T[dV]P[Sar][NMeV]; ester I:1-I:C, II:1-II:C; linker I:N-II:N via Actinocin(9to1))	> 92 µM (inactive)
C=CCc1ccc(O)c(OC)c1	> 92 µM (inactive)
CC(O)C(=O)O (stereo not given)	> 92 µM (inactive)
NC(=NCCCCCCN=C(N)/N=C(\N)Nc1ccc(Cl)cc1)/N=C(\N)Nc1ccc(Cl)cc1	46.5 µM (active)
O=c1ccc2ccccc2o1	> 92 µM (inactive)
CCCCCCc1ccc(O)cc1O	> 92 µM (inactive)
Oc1c(I)cc(Cl)c2cccnc12	38.6 µM (active)
Nc1ccc(C(=O)O)cc1	> 92 µM (inactive)
O=C1OC(c2ccc(O)cc2)(c2ccc(O)cc2)c2ccccc21	> 92 µM (inactive)
COc1cccc2c1C(=O)c1c(O)c3c(c(O)c1C2=O)C[C@@](O)(C(=O)CO)C[C@@H]3O[C@H]1C[C@H](N)[C@H](O)[C@H](C)O1	0.0168 µM (active)
